According to PubChem BioAssay (EPA / NIEHS):
Inconclusive results are not listed. Activity calls are given as the source filed them. How the source made its calls, unless noted: active means hit-call score of the fitted dose curve at least 0.9, where 1 is the maximum; inconclusive means response in the unintended direction; inactive means score below 0.9.

What was measured:
[1] = Tanguay_ZF_120hpf_TR_legacy: (Legacy) Oregon State University Tanguay Lab 120 Hour Post-fertilization zebrafish Assay for Touch Response (AID 2283667)
Outline: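 Tropical 5D wild-type zebrafish embryos statically exposed to 120 hpf at 28°C, sealed and dark-covered, 0.64% DMSO final; touch response scored as present/absent by brightfield microscopy at 120 hpf. Trimethyltin chloride 5 uM positive control; dead embryos not scored.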

[2] = read-out: sulfotransferase (SULT2A), SULT2A1 (gene 6822); assay: CLD_SULT2A_6hr: CellzDirect (CLD) Gene Expression Assay for sulfotransferase (SULT2A) at 6 hours (AID 2283669);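 further: hits raise transcript level above the DMSO vehicle baseline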
Outline: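 Primary human hepatocytes from two donor preparations were dosed daily with chemicals or 0.2% DMSO and harvested at 6 h. Transcript induction read by qNPA chemiluminescence, fitted for gain of signal relative to DMSO; morphology-based cytotoxicity annotated.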

[3] = read-out: glucuronosyltransferase (UGT1A1), UGT1A1 (gene 54658); assay: CLD_UGT1A1_6hr: CellzDirect (CLD) Gene Expression Assay for glucuronosyltransferase (UGT1A1) at 6 hours (AID 2283672)
Outline: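 Primary human hepatocytes from two donor preparations, dosed with fresh solutions in 0.2% DMSO, harvested at 6 h. UGT1A1 mRNA measured by qNPA chemiluminescence; induction fitted upward versus DMSO.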

[4] = read-out: xenobiotic metabolism (CYP1A1), CYP1A1 (gene 1543); assay: CLD_CYP1A1_24hr: CellzDirect (CLD) Gene Expression Assay for xenobiotic metabolism (CYP1A1) at 24 hours (AID 2283673);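 further: CYP1A1 mRNA level by quantitative nuclease protection with chemiluminescence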
Outline: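 Primary human hepatocytes dosed daily with fresh solutions in 0.2% DMSO vehicle. mRNA measured at 24 h by quantitative nuclease protection assay with chemiluminescence; gain-of-signal fit versus DMSO, with morphology-based cytotoxicity flags.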

[5] = read-out: ABC Transporter (ABCB11), ABCB11 (gene 8647); assay: CLD_ABCB11_6hr: CellzDirect (CLD) Gene Expression Assay for ABC Transporter (ABCB11) at 6 hours (AID 2283675);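 further: hits raise ABCB11 mRNA level so AC50 marks induction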
Outline: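 Human primary hepatocytes (two donor preparations) given fresh chemical daily at multiple concentrations, vehicle 0.2% DMSO. ABCB11 mRNA induction measured 6 h after dosing by qNPA chemiluminescence versus DMSO; cytotoxicity annotated from morphology.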

[6] = CLD_ACTIN_6hr: CellzDirect (CLD) Gene Expression Assay for Baseline Control (Actin) at 6 hours (AID 2283676);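 further: active means increased actin mRNA relative to DMSO vehicle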
Outline: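 Primary human hepatocytes dosed with fresh chemical solutions (vehicle 0.2% DMSO), harvested at 6 h. Actin mRNA quantified by quantitative nuclease protection assay with chemiluminescent read-out, as background control relative to DMSO.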

[7] = read-out: Cytochrome P450 2B6 (Homo sapiens) (UniProt P20813); assay: CLD_CYP2B6_6hr: CellzDirect (CLD) Gene Expression Assay for xenobiotic metabolism (CYP2B6) at 6 hours (AID 2283677);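 further: actives raise CYP2B6 transcript above DMSO baseline so AC50 marks an inducer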
Outline: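 Primary human hepatocytes dosed with chemicals at multiple concentrations, vehicle 0.2% DMSO; CYP2B6 mRNA induction measured 6 h after dosing by quantitative nuclease protection assay with chemiluminescence, gain of signal fitted relative to DMSO.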

[8] = read-out: Cytochrome P450 2C19 (Homo sapiens) (UniProt P33261); assay: CLD_CYP2C19_6hr: CellzDirect (CLD) Gene Expression Assay for xenobiotic metabolism (CYP2C19) at 6 hours (AID 2283678)
Outline: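 Primary human hepatocytes from two donor preparations were dosed daily, with 0.2% DMSO as vehicle, and harvested 6 h after dosing. CYP2C19 mRNA induction was measured by qNPA chemiluminescence and fitted as gain of signal against DMSO.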

[9] = CCTE_Padilla_ZF_144hpf_TERATOSCORE: (Legacy) CCTE's 144 Hour Post-fertilization zebrafish Assay Teratoscore, Padilla Lab (AID 2283679; active means hit-call score of the fitted dose curve at least 0.9, where 1 is the maximum; inactive means score below 0.9;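 on AC50: zebrafish embryos with chorions exposed by immersion from 6-8 hpf to 5 dpf with daily renewal; teratogenicity score from eye scoring of death hatching and malformations at 144 hpf; higher score means more developmental defects relative to DMSO baseline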)
Outline: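 Larvae scored by eye at 144 hpf for death, hatching and malformations after a day in clean Hanks'. Before that, daily-renewed exposure at 80 uM (0.4% DMSO, 26C) from roughly 6-8 hpf through 5 dpf, 4 embryos per chemical.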

[10] = read-out: xenobiotic metabolism (CYP1A2), CYP1A2 (gene 1544); assay: CLD_CYP1A2_24hr: CellzDirect (CLD) Gene Expression Assay for xenobiotic metabolism (CYP1A2) at 24 hours (AID 2283683)
Outline: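 Primary human hepatocytes from two donor preparations dosed daily with multiple concentrations of chemical, 0.2% DMSO vehicle. CYP1A2 mRNA at 24 h quantified by qNPA chemiluminescence; gain of signal analyzed relative to DMSO. Cytotoxicity flagged by phase-contrast morphology.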

[11] = read-out: ABC Transporter (ABCB1), ABCB1 (gene 5243); assay: CLD_ABCB1_24hr: CellzDirect (CLD) Gene Expression Assay for ABC Transporter (ABCB1) at 24 hours (AID 2283684);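 on AC50: potency for increase in ABCB1 mRNA relative to DMSO vehicle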
Outline: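 Primary human hepatocytes, two donor preparations, dosed daily with fresh solutions; vehicle 0.2% DMSO; harvested at 24 h. ABCB1 mRNA measured by quantitative nuclease protection assay (chemiluminescence); morphology-based cytotoxicity annotated.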

[12] = read-out: Cytochrome P450 3A4 (Homo sapiens) (UniProt P08684); assay: CLD_CYP3A4_24hr: CellzDirect (CLD) Gene Expression Assay for xenobiotic metabolism (CYP3A4) at 24 hours (AID 2283689)
Outline: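 Primary human hepatocytes from two donors dosed daily with fresh compound for two days, 0.2% DMSO vehicle. CYP3A4 mRNA at 24 hr by qNPA chemiluminescence; gain-of-signal fit versus DMSO, cytotoxicity flagged by morphology.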

[13] = read-out: Glyceraldehyde-3-phosphate dehydrogenase (Homo sapiens) (UniProt P04406); assay: CLD_GAPDH_6hr: CellzDirect (CLD) Gene Expression Assay for Baseline Control (Glyceraldehyde 3-phosphate dehydrogenase) at 6 hours (AID 2283681);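 further: active means increased signal relative to DMSO vehicle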
Outline: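 Primary human hepatocytes from two donor preparations, dosed at multiple concentrations with 0.2% DMSO vehicle; GAPDH mRNA measured 6 h after dosing by chemiluminescent quantitative nuclease protection assay (qNPA) on denatured lysates. Serves as background control; cytotoxicity annotated by morphology.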

[14] = read-out: sulfotransferase (SULT2A), SULT2A1 (gene 6822); assay: CLD_SULT2A_24hr: CellzDirect (CLD) Gene Expression Assay for sulfotransferase (SULT2A) at 24 hours (AID 2283694)
Outline: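 Primary human hepatocytes from two donor preparations were dosed daily with fresh solutions, vehicle 0.2% DMSO. At 24 h, lysates went to quantitative nuclease protection (qNPA) with S1 digestion and chemiluminescent readout. Cytotoxicity was annotated from phase-contrast morphology.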

[15] = read-out: Cytochrome P450 2C9 (Homo sapiens) (UniProt P11712); assay: CLD_CYP2C9_24hr: CellzDirect (CLD) Gene Expression Assay for xenobiotic metabolism (CYP2C9) at 24 hours (AID 2283688)
Outline: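 Primary human hepatocytes from two donor preparations, dosed daily for two days at multiple concentrations; vehicle 0.2% DMSO. CYP2C9 mRNA induction at 24 h measured by qNPA chemiluminescence relative to DMSO; cytotoxicity annotated from morphology.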

[16] = read-out: HMG-CoA synthase (HMGCS2), HMGCS2 (gene 3158); assay: CLD_HMGCS2_24hr: CellzDirect (CLD) Gene Expression Assay for HMG-CoA synthase (HMGCS2) at 24 hours (AID 2283691)
Outline: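 Primary human hepatocytes from two donor preparations, dosed daily with fresh solutions; vehicle 0.2% DMSO, 24 h harvest. HMGCS2 mRNA quantified by qNPA with S1 nuclease digestion and chemiluminescence; gain fitted versus DMSO, cytotoxicity annotated by morphology.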

[17] = read-out: Cytochrome P450 2B6 (Homo sapiens) (UniProt P20813); assay: CLD_CYP2B6_24hr: CellzDirect (CLD) Gene Expression Assay for xenobiotic metabolism (CYP2B6) at 24 hours (AID 2283686)
Outline: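 Primary human hepatocytes dosed daily for two days with fresh solutions, harvested at 24 hours; mRNA induction quantified by qNPA chemiluminescence, gain of signal vs 0.2% DMSO vehicle. Cytotoxicity annotated from phase-contrast morphology.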

[18] = read-out: ABC Transporter (ABCB11), ABCB11 (gene 8647); assay: CLD_ABCB11_48hr: CellzDirect (CLD) Gene Expression Assay for ABC Transporter (ABCB11) at 48 hours (AID 2283697)
Outline: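 Primary human hepatocytes from two donor preparations dosed daily for two days at multiple concentrations; 0.2% DMSO vehicle. ABCB11 mRNA at 48 h by quantitative nuclease protection assay, chemiluminescence; fitted for induction versus DMSO.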

Measured: AC50

Sequence of Cytochrome P450 2C19 (Homo sapiens) (P33261 whole entry, looked up): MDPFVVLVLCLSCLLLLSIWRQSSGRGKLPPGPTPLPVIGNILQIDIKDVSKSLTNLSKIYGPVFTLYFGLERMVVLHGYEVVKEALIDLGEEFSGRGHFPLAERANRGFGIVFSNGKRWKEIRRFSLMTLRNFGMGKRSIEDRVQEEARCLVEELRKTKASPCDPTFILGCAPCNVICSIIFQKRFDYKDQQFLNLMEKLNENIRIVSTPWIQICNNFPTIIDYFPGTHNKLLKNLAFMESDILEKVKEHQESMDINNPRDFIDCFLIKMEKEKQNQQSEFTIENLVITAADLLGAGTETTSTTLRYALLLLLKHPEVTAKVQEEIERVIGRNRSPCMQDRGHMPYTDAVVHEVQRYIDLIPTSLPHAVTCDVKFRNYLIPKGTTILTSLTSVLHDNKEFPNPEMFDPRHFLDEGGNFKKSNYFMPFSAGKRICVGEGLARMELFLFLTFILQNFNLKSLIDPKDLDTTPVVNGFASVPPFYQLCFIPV
Sequence of Glyceraldehyde-3-phosphate dehydrogenase (Homo sapiens) (P04406 whole entry, looked up): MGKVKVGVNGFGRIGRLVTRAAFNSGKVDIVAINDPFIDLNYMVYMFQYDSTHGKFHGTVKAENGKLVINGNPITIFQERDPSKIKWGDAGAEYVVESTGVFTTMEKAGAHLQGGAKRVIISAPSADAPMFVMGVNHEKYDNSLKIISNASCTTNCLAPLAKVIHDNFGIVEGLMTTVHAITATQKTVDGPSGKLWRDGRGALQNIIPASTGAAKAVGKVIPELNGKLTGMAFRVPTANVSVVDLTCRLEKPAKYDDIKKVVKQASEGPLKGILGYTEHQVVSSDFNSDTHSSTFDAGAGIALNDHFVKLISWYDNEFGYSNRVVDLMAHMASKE
Sequence of Cytochrome P450 3A4 (Homo sapiens) (P08684 whole entry, looked up): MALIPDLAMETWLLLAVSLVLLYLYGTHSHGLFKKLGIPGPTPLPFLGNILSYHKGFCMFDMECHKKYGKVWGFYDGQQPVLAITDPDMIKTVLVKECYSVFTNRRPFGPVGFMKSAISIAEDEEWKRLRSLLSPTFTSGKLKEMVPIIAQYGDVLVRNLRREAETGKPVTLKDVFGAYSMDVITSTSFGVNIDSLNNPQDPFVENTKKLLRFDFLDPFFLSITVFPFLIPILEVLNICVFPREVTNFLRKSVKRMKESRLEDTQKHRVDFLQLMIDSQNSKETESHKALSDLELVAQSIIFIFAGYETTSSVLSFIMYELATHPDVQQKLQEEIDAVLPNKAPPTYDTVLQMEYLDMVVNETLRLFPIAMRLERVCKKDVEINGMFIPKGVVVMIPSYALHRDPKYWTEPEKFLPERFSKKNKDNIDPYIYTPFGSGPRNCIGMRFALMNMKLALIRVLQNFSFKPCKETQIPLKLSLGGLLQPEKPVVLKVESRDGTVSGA

CCN(CC)C(=O)SCc1ccc(Cl)cc1
inactive: [1] | [2] | [3] | [4] | [5] | [6] | [8] | [10] | [11]
active: [7] 1.84 µM | [9] 23.4 µM | [12] 20 µM

CC(C)N(C(=O)COc1nnc(C(F)(F)F)s1)c1ccc(F)cc1
inactive: [1] | [2] | [3] | [4] | [13] | [11] | [12] | [14]
active: [7] 14.7 µM | [9] 39.2 µM

CN1CSC(=S)N(C)C1
inactive: [1] | [2] | [3] | [5] | [7] | [8] | [13] | [10] | [11] | [15]
active: [4] 3.9 µM | [9] 0.196 µM

CC(C)(C)C(O)/C(=C\c1ccc(Cl)cc1Cl)n1cncn1 (stereo not given)
active: [4] 6.46 µM | [7] 0.733 µM | [9] 8.76 µM | [11] 29.4 µM | [12] 0.98 µM
inactive: [1] | [2] | [3] | [6] | [13] | [15] | [14]

O=[N+]([O-])/N=C1\NCCN1Cc1ccc(Cl)nc1
inactive: [1] | [2] | [3] | [4] | [5] | [7] | [8] | [9] | [13] | [11] | [12] | [16] | [14]

CNC(=O)Oc1ccccc1OC(C)C
inactive: [1] | [2] | [3] | [4] | [6] | [8] | [9] | [13]
active: [7] 3.21 µM | [17] 1.6 µM | [12] 5.41 µM

CCc1ccc(C(=O)NN(C(=O)c2cc(C)cc(C)c2)C(C)(C)C)cc1
active: [4] 9.97 µM | [5] 20 µM | [7] 2.09 µM | [12] 3.67 µM
inactive: [1] | [2] | [3] | [9] | [11] | [14] | [18]

CCCN(CCOc1c(Cl)cc(Cl)cc1Cl)C(=O)n1ccnc1
inactive: [1] | [2] | [3] | [5] | [6] | [8] | [13]
active: [4] 1.89 µM | [7] 0.702 µM | [9] 5.63 µM | [11] 32.7 µM | [12] 0.57 µM

O=C(NC(=O)c1c(F)cccc1F)Nc1ccc(OC(F)(F)C(F)OC(F)(F)F)c(Cl)c1 (stereo not given)
inactive: [1] | [2] | [3] | [4] | [5] | [6] | [7] | [8] | [9] | [11] | [15] | [12] | [14] | [18]

Cc1[nH]c(=O)n(C(C)(C)C)c(=O)c1Cl
inactive: [2] | [3] | [7] | [8] | [9] | [11] | [15] | [12]
active: [1] 0.00793 µM | [4] 7.51 µM

O=C(Nc1ccccc1)Nc1cnns1
active: [4] 2 µM
inactive: [1] | [2] | [3] | [5] | [6] | [9] | [18]

N#CN
inactive: [1] | [2] | [3] | [5] | [6] | [9] | [13] | [11] | [14]

CCOC1Oc2ccc(OS(C)(=O)=O)cc2C1(C)C (stereo not given)
active: [7] 2.55 µM | [12] 20 µM
inactive: [1] | [2] | [3] | [4] | [6] | [9] | [11] | [15] | [14]
